Common to all, as to assay: Euclidean distance of Cell Painting phenotypic profile (signed KS, 77 features) to DMSO centroid (dimensionless distance); 5 or 10 uM (library dependent); higher = stronger phenotypic change vs DMSO (phenoactivity)
Conditions in all cases: 48 h

One assay concerns 786-O. The procedure, abridged: (§1)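 Harmony extracted 77 features from 20X confocal images (9 fields/well) of stained cells, scoring each as a signed Kolmogorov-Smirnov statistic against same-plate vehicle wells. The cells, five cancer lines and a healthy fibroblast line, had received library compounds for 48 h at 10 or 5 uM depending on library, with 0.1% DMSO final. Phenoactivity is the Euclidean distance from each plate-position-corrected, correlation-weighted, top-dose replicate-averaged profile to the median vehicle profile.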

The subject of another assay is A549. In short, it runs like this:
as §1

The test system of another assay is DU145. The procedure, abridged: as §1
A further assay deals with FB. The procedure, abridged: as §1
The test system of the next assay is HEPG2. In short, it runs like this:
as §1

In another assay the test system is OVCAR4. The procedure, abridged:
as §1

Where a name gives a salt, the structure may show the parent alone.

In the case of `O=C(Nc1cccc2cccnc12)c1ccc(N2C(=O)[C@@H]3[C@H](C2=O)[C@@H]2C=C[C@H]3C2)cc1` [IWR-1-endo], the Euclidean distance in the assay on 786-O was 1; in the assay on A549, 1.06; in the assay with DU145 it was 1.39; in the assay with FB, 1.64; in the assay with HEPG2, 1.53; in the assay with OVCAR4, 1.54.

As to `O=C1CC[C@H](N2Cc3c(OCc4ccc(CN5CCOCC5)cc4)cccc3C2=O)C(=O)N1` [Iberdomide(CC220)], the Euclidean distance turned out to be 1.05 in the assay on 786-O; 1.02 in the assay with A549; 0.711 with DU145; 1.32 in the assay on FB; 1.24 with HEPG2; 0.967 in the assay on OVCAR4.

For the compound `COc1cc2c(cc1OC)[C@@H]1Cc3ccc(OC)c(OC)c3CN1CC2` [Tetrahydropalmatine], the Euclidean distance in the assay with 786-O was found to be 0.584; in the assay on A549, 0.856; with DU145 it was 0.447; in the assay on FB, 0.696; in the assay with HEPG2, 0.585; in the assay on OVCAR4 it was 0.757.

`CNCc1ccc(-c2[nH]c3cc(F)cc4c3c2CCNC4=O)cc1`: the Euclidean distance in the assay with 786-O was found to be 1.61; with A549, 1.12; in the assay with DU145, 0.651; in the assay on FB, 1.66; in the assay on HEPG2, 1.33; in the assay on OVCAR4, 1.23.

For `CC1(C)O[C@@H]2C[C@H]3[C@@H]4C[C@H](F)C5=CC(=O)C=C[C@]5(C)[C@@]4(F)[C@@H](O)C[C@]3(C)[C@]2(C(=O)CO)O1` [Fluocinolone Acetonide], the Euclidean distance in the assay with 786-O amounted to 1.43; in the assay with A549 it was 1.77; in the assay with DU145, 2; in the assay with FB it was 2.02; with HEPG2 it was 0.86; in the assay on OVCAR4, 2.22.

With `CC[C@@H](CO)NCCN[C@@H](CC)CO` [Ethambutol HCl], the Euclidean distance in the assay on 786-O was determined as 1.4; in the assay with A549, 1.22; in the assay on DU145, 0.738; in the assay with FB, 0.916; with HEPG2 it was 1.17; with OVCAR4, 0.884.

On to `COc1cc(CNC(=O)CCCCC=CC(C)C)ccc1O` [Capsaicin(Vanilloid)], for which the Euclidean distance in the assay on 786-O amounted to 1.06; with A549, 1.47; with DU145 it was 1.35; in the assay on FB, 0.876; in the assay with HEPG2, 0.778; in the assay on OVCAR4, 1.44.

For the compound `CC1(C)CC(=O)c2c(C(F)(F)F)nn(-c3ccc(C(N)=O)c(N[C@H]4CC[C@H](OC(=O)CN)CC4)c3)c2C1`, the Euclidean distance in the assay on 786-O turned out to be 3.85; with A549 it was 3.38; in the assay on DU145, 3.89; in the assay on FB, 3.31; in the assay on HEPG2, 3.05; with OVCAR4 it was 2.62.

On to `CCCCC/C=C\C/C=C\CCCCCCCC(=O)O` [Linoleic acid], for which the Euclidean distance in the assay on 786-O worked out at 0.927; with A549, 1.38; in the assay on DU145, 1.02; in the assay on FB, 1.3; with HEPG2, 0.86; in the assay on OVCAR4, 1.11.

As to `CN[C@@H](C)C(=O)N[C@H]1CN(C(=O)CC(C)C)CC[C@H]2CC[C@@H](C(=O)NC(c3ccccc3)c3ccccc3)N2C1=O`, the Euclidean distance with 786-O was found to be 1.44; in the assay with A549 it was 1.35; in the assay on DU145, 0.871; in the assay with FB it was 0.766; in the assay with HEPG2, 0.91; in the assay on OVCAR4 it was 1.24.

Consider `O=c1cc(-c2ccccc2)oc2cc(O)cc(O)c12` [Chrysin], for which the Euclidean distance stood at 1.58 with 786-O; 1.09 with A549; 1.1 in the assay with DU145; 1 in the assay on FB; 1.37 in the assay on HEPG2; 1.37 with OVCAR4.

`O=C(c1ccc(F)cc1)N1CCC[C@H](c2nc(-c3ccc(F)cc3)no2)C1`: the Euclidean distance amounted to 1.35 in the assay on 786-O; 0.726 with A549; 0.856 with DU145; 1.17 with FB; 0.656 in the assay on HEPG2; 0.832 in the assay with OVCAR4.

For the compound `CC(C)CN(C[C@@H](O)[C@H](Cc1ccccc1)NC(=O)O[C@H]1CCOC1)S(=O)(=O)c1ccc(N)cc1` [Amprenavir], the Euclidean distance was found to be 1.35 in the assay on 786-O; 1.29 in the assay on A549; 1.22 in the assay with DU145; 1.22 in the assay on FB; 1.26 in the assay with HEPG2; 1.6 with OVCAR4.

With `COc1cc2/c(=N/c3ccc(Br)cc3F)nc[nH]c2cc1OCC1CCN(C)CC1` [Vandetanib (ZD6474)], the Euclidean distance was determined as 1.3 in the assay on 786-O; 2.59 in the assay with A549; 2.38 in the assay on DU145; 2.66 in the assay with FB; 1.7 with HEPG2; 2.94 with OVCAR4.

As to `CSCCNc1nc(SCCC(F)(F)F)nc2c1ncn2[C@@H]1O[C@H](COP(=O)(O)OP(=O)(O)C(Cl)(Cl)P(=O)(O)O)[C@@H](O)[C@H]1O` [Cangrelor Tetrasodium], the Euclidean distance with 786-O is 1.09; in the assay on A549, 1.07; in the assay on DU145, 0.563; in the assay on FB it was 1.25; in the assay on HEPG2, 0.767; in the assay on OVCAR4, 0.58.

For the compound `COc1ccc(CNCc2cccc3ccccc23)cc1`, the Euclidean distance in the assay on 786-O turned out to be 1.72; with A549, 1.46; in the assay with DU145, 0.984; in the assay on FB, 1.27; with HEPG2, 0.933; in the assay with OVCAR4, 1.04.

Turning to `CNC(=O)c1ccccc1Sc1ccc2c(/C=C/c3ccccn3)n[nH]c2c1` [Axitinib], the Euclidean distance was found to be 3.11 in the assay on 786-O; 3.76 with A549; 3.18 in the assay on DU145; 3.27 in the assay with FB; 2.51 in the assay with HEPG2; 3.92 in the assay on OVCAR4.

As to `O=C(C=Cc1ccccc1)NC(NC(=S)Nc1ccc(Cl)cc1)C(Cl)(Cl)Cl` (centres undefined), the Euclidean distance with 786-O turned out to be 1.51; in the assay on A549 it was 2.16; with DU145, 1.33; in the assay on FB, 1.53; with HEPG2 it was 2.23; in the assay on OVCAR4, 1.08.

On to `N[C@H]1CONC1=O` [L-Cycloserine], for which the Euclidean distance with 786-O is 0.838; with A549, 0.531; in the assay with DU145 it was 1.03; in the assay with FB, 1.02; in the assay on HEPG2, 0.788; in the assay on OVCAR4, 1.56.

For the compound `C=CCOc1ccccc1OCC(O)CNC(C)C` (centres undefined) [Oxprenolol HCl], the Euclidean distance with 786-O is 0.863; with A549, 0.819; with DU145, 1.56; with FB, 1.21; with HEPG2, 0.783; in the assay with OVCAR4 it was 0.994.

With `COc1ccccc1OCCNCC(O)COc1cccc2[nH]c3ccccc3c12` (centres undefined) [Carvedilol Phosphate], the Euclidean distance with 786-O worked out at 2.5; in the assay on A549, 2.28; in the assay with DU145, 1.98; in the assay with FB it was 1.66; in the assay on HEPG2, 2.55; in the assay with OVCAR4, 1.81.

Take `NC(=O)OCC(COC(N)=O)c1ccccc1` [Felbamate]: the Euclidean distance came out at 1.13 with 786-O; 0.883 in the assay on A549; 0.57 in the assay with DU145; 1.58 in the assay with FB; 0.405 with HEPG2; 0.882 in the assay on OVCAR4.

Turning to `COc1cc(Br)c(Nc2nc(-c3c(C)nc4ncccn34)cs2)c(Br)c1`, the Euclidean distance in the assay on 786-O is 3.62; with A549, 2.67; with DU145, 2.18; in the assay on FB, 2.66; in the assay on HEPG2 it was 4.16; in the assay on OVCAR4, 1.63.

Regarding `Cc1nc(C)c(C)nc1C` [Ligustrazine hydrochloride], the Euclidean distance in the assay with 786-O was found to be 0.557; with A549, 0.605; in the assay on DU145, 0.684; in the assay on FB it was 0.693; in the assay with HEPG2, 0.523; in the assay on OVCAR4 it was 0.693.
